Assay outcomes as filed in PubChem.
Tb PYK inh: inhibitors of Trypanosoma brucei pyruvate kinase; Q57TT1; TbPYK enzyme, Kinase-Glo Plus ATP luminescence, 45 min; Potency, µM (series often up to 76.8 µM), for the others: at the top dose activity, negative = inhibition, most hits filed as inhibitors; actives 0.12% (n = 410,000); AID 624173; note: potency is the fitted concentration of half-maximal effect; % is set by controls: 0 for no effect and ±100 for the full control effect; nearly all actives have a fitted effect of over 50% in size
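Quantitative HTS: titrated library compounds versus trypanosomal pyruvate kinase in TEA buffer (pH 7.2) containing KCl, MgCl2, BSA and Tween-20. Reactions were initiated with ADP, 130 uM final. Kinase-Glo Plus luminescence was read after 45 min at RT.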
Shiga toxin inh: inhibitors of Shiga toxin in Vero cells; Vero cells, Shiga toxin protein synthesis inhibition reporter; inhibition, % at 38.7 µM; actives 9.2% (n = 290,000); AID 2315; in the data active = inhibition mostly above about 28%, no sharp cut-off; inactive = mostly below about 43%; note: 0% is about no effect
RE007 growth inh: less growth of the S. pombe RE007 Vpr strain; S. pombe RE007 Vpr strain, BacTiter-Glo ATP luminescence, 24 h; Potency, µM (series often up to 92.2 µM), for the others: at the highest dose activity change, negative = less growth, most hits filed as inhibitors; actives 0.21% (n = 360,000); active = well fitted falling curve with a large enough effect; inconclusive = small, poorly fitted or top-dose-only effect; inactive = no such curve, though single readings can be large or run the other way; note: potency is the fitted concentration of half-maximal effect; % is set by controls: 0 for no effect and ±100 for the full control effect; nearly all actives have a fitted effect of over 50% in size
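Fission yeast strain RE007, carrying one chromosomally integrated HIV-1 vpr copy, was seeded at OD 0.01 in PMG+AL medium with 23 nL pinned compound. After 24 h at 30 °C and 99% humidity, viability was read by BacTiter-Glo luminescence.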
Cycloheximide cs: counter-screen for Shiga toxin inhibitors: cycloheximide protein synthesis inhibition | cell reporter, cycloheximide protein synthesis inhibition counterscreen | max response, % | actives 12% (n = 300,000) | AID 2314; in the data active = max response mostly above about 13%, no sharp cut-off; inactive = mostly below about 14%; note: read at 38.3 µM for the half of the compounds with a filed dose; 0% is about no effect
LmPK inh: blocks Leishmania mexicana pyruvate kinase activity; AID 1721; purified LmPK, Kinase-Glo ATP luminescence, 1 h; Potency, µM (top dose mostly 57.5 µM), inactives show top-dose activity change, negative = inhibition, actives largely listed as inhibitors; actives 0.37% (n = 290,000); note: potency is the fitted concentration of half-maximal effect; % is set by controls: 0 for no effect and ±100 for the full control effect
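Purified LmPK (0.1 nM) with 0.5 mM PEP and 0.1 mM ADP in imidazole buffer pH 7.2 with MgCl2/KCl, 1 h at room temperature. ATP formed was read by luciferase luminescence and normalized to no-enzyme and uninhibited controls.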
FBPA Giardia inh: inhibitors of Giardia lamblia fructose-1,6-bisphosphate aldolase. purified Giardia FBPA. Potency, µM (titrated, usually from 59.6 µM), for inactives: top-dose activity, negative = inhibition, usual class: inhibitors. actives 0.71% (n = 290,000). AID 2451; note: potency is the fitted concentration of half-maximal effect; % is set by controls: 0 for no effect and ±100 for the full control effect; nearly all actives have a fitted effect of over 55% in size
Target sequence (A8B2U2 whole entry, looked up): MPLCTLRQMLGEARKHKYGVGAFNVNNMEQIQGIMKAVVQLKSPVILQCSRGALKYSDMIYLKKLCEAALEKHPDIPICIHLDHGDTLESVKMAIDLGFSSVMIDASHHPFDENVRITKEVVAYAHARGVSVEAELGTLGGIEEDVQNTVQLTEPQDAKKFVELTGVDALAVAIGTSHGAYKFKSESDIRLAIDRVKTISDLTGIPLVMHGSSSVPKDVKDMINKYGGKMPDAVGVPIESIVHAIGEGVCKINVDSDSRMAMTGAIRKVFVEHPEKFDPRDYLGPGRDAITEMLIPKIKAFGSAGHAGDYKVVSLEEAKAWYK
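40 nM FBPA preincubated 10 min at RT with compound (up to 57.5 uM final), then substrate plus GAPDH/TPI/NAD/arsenate coupling and diaphorase/resazurin added. Fluorescence read after 20 min at RT, 525/598 nm.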
Numbers without * were called inactive. Many of the other results were omitted from the sample, so hits are more common in it than they were. Unless noted, calls come from the whole dose curve; as a rule, active = well fitted curve in the direction sought with a large enough effect; inconclusive = small, poorly fitted or top-dose-only effect, or another doubt; inactive = no such curve, though single readings can be large; an effect the other way counts as inactive or inconclusive.

Screening Cc1ccccc1C(=O)Nc1cccc(C(=O)OCc2cc(=O)n3c(C)csc3n2)c1 returned Tb PYK inh -8%.
Screening Nc1ncc(Br)cc1S(=O)(=O)NCCC(=O)N1CCN(c2ccccc2)CC1 returned Tb PYK inh -5%, Shiga toxin inh -9, RE007 growth inh 5%, Cycloheximide cs -6 and LmPK inh 4%.
Screening Clc1ccc(-c2nnc(NCc3ccccc3)c3ccccc23)cc1 returned Tb PYK inh 3%, Shiga toxin inh 12, RE007 growth inh -9%, Cycloheximide cs 2, LmPK inh 1% and FBPA Giardia inh 3%.
`COc1ccc(NC(=O)NCc2ccccc2F)cc1OC` gave Tb PYK inh -3%, Shiga toxin inh -22, RE007 growth inh 13%, Cycloheximide cs -1, LmPK inh -7% and FBPA Giardia inh -1%.
`Brc1csc(/C=N/Nc2nc3ccccc3s2)c1` gave Tb PYK inh 2%, Shiga toxin inh 92*, RE007 growth inh -27%, Cycloheximide cs 38*, LmPK inh -5% and FBPA Giardia inh -5%.
CCOC(=O)c1sc(NC(=O)COc2ccc3c(c2)OCO3)nc1C was read as Tb PYK inh -6%, Shiga toxin inh -7, RE007 growth inh 8%, Cycloheximide cs -3, LmPK inh -1% and FBPA Giardia inh 6%.
`CC(C)c1nc2cc(C(=O)N(C)Cc3ccc(F)cc3)ccc2o1` gave Tb PYK inh 0%, Shiga toxin inh 80*, RE007 growth inh 7%, Cycloheximide cs 43* and LmPK inh -11%.
`COC(=O)c1cc(Cl)c(NC(=O)c2ccc(C(C)(C)C)cc2)cc1OC` gave Tb PYK inh 6%, Shiga toxin inh 44*, RE007 growth inh -4%, Cycloheximide cs 26*, LmPK inh 2% and FBPA Giardia inh -3%.
For NC(=O)[C@@H]1CCCN1C(=O)c1cc(COc2ccc3c(c2)CCCC3)on1 the results were Tb PYK inh 0%, Shiga toxin inh 34*, RE007 growth inh 6%, Cycloheximide cs 36* and LmPK inh 0%.
Screening COc1ccc(-c2nnc3n2N=C(c2c(OC)cccc2OC)CS3)cc1 returned Shiga toxin inh 9, Cycloheximide cs 15 and FBPA Giardia inh -4%.
For CCc1c(C)sc(NC(=O)c2cc(C(C)C)on2)c1C#N the results were Tb PYK inh 7%, Shiga toxin inh 55*, RE007 growth inh -23%, Cycloheximide cs 13*, LmPK inh 9% and FBPA Giardia inh -23%.
Screening COc1cccc(/C=N/NC(=O)CNC(=O)/C=C\c2ccccc2)c1O returned Tb PYK inh 0%, Shiga toxin inh 41*, RE007 growth inh -6%, Cycloheximide cs 28* and LmPK inh 6%.
`COc1ccccc1C(O)Cc1nc2ccccc2n1C` (configuration not stated) gave Tb PYK inh 0%, Shiga toxin inh 108*, RE007 growth inh -2%, Cycloheximide cs 63*, LmPK inh -4% and FBPA Giardia inh -2%.
C/C(=N/NC(=O)c1cccc(Br)c1)C1CC2CCC1C2 (configuration not stated) was read as Tb PYK inh 4%, Shiga toxin inh 38, RE007 growth inh -16%, Cycloheximide cs 47* and LmPK inh -7%.
COC(=O)c1ccccc1NC(=O)Cn1ncc2c(C)n(Cc3ccc(F)cc3)c(C)c2c1=O was read as Tb PYK inh -2%.
`O=C(Cn1ncc(N2CCCC2)c(Cl)c1=O)c1ccc(Cl)cc1` gave Tb PYK inh 6%, Shiga toxin inh 90*, RE007 growth inh 3%, Cycloheximide cs 38*, LmPK inh -2% and FBPA Giardia inh -2%.
For CCOC(=O)C1(Cc2ccccc2)CCCN(C2CCN(C(C)=O)CC2)C1 (configuration not stated) the results were Tb PYK inh -6%, Shiga toxin inh -3, RE007 growth inh 1%, Cycloheximide cs -1, LmPK inh 0% and FBPA Giardia inh -1%.
COc1cc(NC(=O)CC(c2ccc(C)cc2)N2Cc3ccccc3C2=O)cc(OC)c1 (configuration not stated) was read as Tb PYK inh 0%.
O=C(NC1=NCCS1)c1cccc(F)c1 was read as Tb PYK inh -5% and RE007 growth inh 24%.
Screening CNC(=O)C1CCC(Cn2c(=O)c3sccc3n(CC(=O)NCc3cccc(OC)c3)c2=O)CC1 (configuration not stated) returned Tb PYK inh 0%.
Screening CCN(CC(=O)Nc1ccc(NC(C)=O)cc1)C(=O)C1(c2ccc(Cl)cc2)CCC1 returned Tb PYK inh -9% and RE007 growth inh -14%.
O=C(Nc1ccc(Nc2ccccc2)cc1)c1ccc(F)cc1 was read as Tb PYK inh 4%, Shiga toxin inh 33*, Cycloheximide cs 36*, LmPK inh 1% and FBPA Giardia inh 5%.
Cc1occc1C(=O)NC1CCCCCCC1 was read as Tb PYK inh 4%, Shiga toxin inh 60*, RE007 growth inh inconclusive, Cycloheximide cs 40*, LmPK inh -6% and FBPA Giardia inh -6%.
For O=[N+]([O-])c1ccccc1NCCOc1ccccc1 the results were Tb PYK inh 0%, Shiga toxin inh 72*, RE007 growth inh inconclusive, Cycloheximide cs 73*, LmPK inh -10% and FBPA Giardia inh 0%.
N#CCC(=O)Nc1ccc(C(=O)OCC(=O)N2CCN(C(=O)c3ccco3)CC2)cc1 was read as Tb PYK inh -6% and RE007 growth inh -3%.
For C/C(=N/NC(=O)c1ccccn1)c1ccncc1 the results were Tb PYK inh 0%, Shiga toxin inh 92*, RE007 growth inh -9%, Cycloheximide cs 36*, LmPK inh -7% and FBPA Giardia inh -6%.
`O=C(CSc1ccccn1)NCc1ccc2c(c1)OCO2` gave Tb PYK inh -2%, Shiga toxin inh -8, RE007 growth inh -4%, Cycloheximide cs 12*, LmPK inh 5% and FBPA Giardia inh -2%.
`COc1cccc(C(=O)NNC(=O)C(=O)Nc2ccc(C)cc2)c1` gave Tb PYK inh -1%, Shiga toxin inh 51, RE007 growth inh -8%, Cycloheximide cs 11, LmPK inh -6% and FBPA Giardia inh -7%.
`CC(=O)Oc1ccc(-c2csc(Nc3ccccn3)n2)cc1` gave Tb PYK inh -13% and RE007 growth inh -8%.
Nc1cccc(NC(=O)c2cccs2)c1 was read as Tb PYK inh -1%, Shiga toxin inh 20, RE007 growth inh 3%, Cycloheximide cs 15*, LmPK inh -8% and FBPA Giardia inh -17%.
